The structures appear in SMILES notation. Where a name gives a salt, the structure may show the parent alone. ± gives the standard deviation of the averaged measurements.

This test deals with Saccharomyces cerevisiae BY4741 SeMeCo community. Briefly: mean cell size (pixel area) (pixels); higher = larger cells. The conditions noted are these: 10 µM; 24 h; SM minimal medium. In outline: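 A Saccharomyces cerevisiae BY4741 community carrying four plasmids, each with a fluorescent marker and each complementing one auxotrophy, was exposed for 24 h to drug at a final 10 µM in SM medium in acoustically predosed 384-well plates. The overnight preculture (OD600 = 1.0) was diluted to OD600 = 0.3 before 70 µl was added per well. Cells were then fixed with paraformaldehyde, imaged by automated confocal microscopy and analysed in Harmony to derive mean cell pixel area per well, averaged over 3 replicates. Same SeMeCo high-content imaging drug screen: Selleck FDA-approved drugs at 10 µM, 24 h in SM medium, 384-well plates, 3 replicates.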
Compound `CN1[C@@H](CC(=O)c2ccccc2)CCC[C@H]1C[C@H](O)c1ccccc1` [Lobeline hydrochloride] came in with a mean cell size of 12.5 ± 0.23.

Consider `CC[C@H](C)C[C@H](C)CCCCCCCCC(=O)N[C@H]1C[C@@H](O)[C@@H](NCCN)NC(=O)[C@@H]2[C@@H](O)CCN2C(=O)[C@H]([C@H](O)CCN)NC(=O)[C@H]([C@H](O)[C@@H](O)c2ccc(O)cc2)NC(=O)[C@@H]2C[C@@H](O)CN2C(=O)[C@H]([C@@H](C)O)NC1=O` [Caspofungin Acetate], for which the mean cell size turned out to be 12.17 ± 0.068.

Turning to `CCCCCCCCCCCCCCCC[N+](C)(C)C` [Cetrimonium Bromide (CTAB)], the mean cell size amounted to 10.8 ± 0.24.

Compound `O=C(O)c1cc(=O)c2c(OCC(O)COc3cccc4oc(C(=O)O)cc(=O)c34)cccc2o1` [Disodium Cromoglycate] registered a mean cell size of 12.1 ± 0.22.

Take `CN(C)C(=O)COC(=O)Cc1ccc(OC(=O)c2ccc(NC(=N)N)cc2)cc1` [Camostat Mesilate]: the mean cell size was 12.5 ± 0.12.

With `Clc1ccc(CCC(Cn2ccnc2)Sc2c(Cl)cccc2Cl)cc1` (stereo not given) [Butoconazole], the mean cell size came out at 12.08 ± 0.019.

In turn, `Cn1nnc(-c2ccc(-c3ccc(N4C[C@H](COP(=O)(O)O)OC4=O)cc3F)cn2)n1` [Tedizolid Phosphate] gave a mean cell size of 12.5 ± 0.29.

With `N[C@H]1CONC1=O` [L-Cycloserine], the mean cell size was determined as 11.54 ± 0.047.

On to `CO/N=C(\C(=O)N[C@@H]1C(=O)N2C(C(=O)O)=CCS[C@H]12)c1csc(N)n1` [Ceftizoxime], for which the mean cell size is 12.47 ± 0.084.

Regarding `N[C@@H]1CCCCN(c2c(F)cc3c(=O)c(C(=O)O)cn(C4CC4)c3c2Cl)C1` [Besifloxacin HCl], the mean cell size is 12 ± 0.16.

In turn, `COC(=O)C1=C(C#N)NC(C)=C(C(=O)OC(C)C)C1c1cccc([N+](=O)[O-])c1` (stereo not given) [Nilvadipine] displayed a mean cell size of 12.6 ± 0.18.

`CCOC(=O)c1ccc(N)cc1` [Benzocaine] displayed a mean cell size of 12.5 ± 0.19.

`c1cnc2cc3c(cc2n1)[C@@H]1CNC[C@H]3C1` [Varenicline Tartrate] showed a mean cell size of 12.1 ± 0.23.

Turning to `CC1(C)S[C@@H]2[C@H](NC(=O)Cc3ccccc3)C(=O)N2[C@H]1C(=O)O` [Penicillin G Sodium], the mean cell size amounted to 12.6 ± 0.34.

Regarding `COc1ccnc(C[S+]([O-])c2nc3cc(-n4cccc4)ccc3[nH]2)c1C` (stereo not given) [Ilaprazole sodium], the mean cell size worked out at 12.7 ± 0.23.

Compound `CCN(CC)CC#CCOC(=O)C(O)(c1ccccc1)C1CCCCC1` (stereo not given) [Oxybutynin chloride] came in with a mean cell size of 12.57 ± 0.03.

As for `CN(C)[C@@H]1C(O)=C(C(N)=O)C(=O)[C@@]2(O)C(O)=C3C(=O)c4c(O)cccc4[C@@](C)(O)[C@H]3[C@H](O)[C@@H]12` [Oxytetracycline Dihydrate], the mean cell size stood at 12.6 ± 0.18.

`CN(C)CCC=C1c2ccccc2CCc2ccccc21` [Amitriptyline HCl] gave a mean cell size of 12.3 ± 0.27.

As for `O=C(Nc1c(Cl)cncc1Cl)c1ccc(OC(F)F)c(OCC2CC2)c1` [Roflumilast], the mean cell size worked out at 12.4 ± 0.14.

Take `CCOC(=O)C1=C(COCCN)NC(C)=C(C(=O)OC)C1c1ccccc1Cl` (stereo not given) [Amlodipine Besylate]: the mean cell size came to 12.6 ± 0.18.

Turning to `O=C1C(CC[S+]([O-])c2ccccc2)C(=O)N(c2ccccc2)N1c1ccccc1` (racemic) [(+/-)-Sulfinpyrazone], the mean cell size stood at 12.5 ± 0.2.

With `C1N2CN3CN1CN(C2)C3` [Methenamine], the mean cell size came out at 12.21 ± 0.073.

`CCCCC(=O)O[C@H]1CC[C@H]2[C@@H]3CCc4cc(O)ccc4[C@H]3CC[C@]12C` [Estradiol valerate] had a mean cell size of 12.4 ± 0.22.

Take `CCCC1CC(C(=O)NC(C(C)Cl)C2OC(SC)C(O)C(O)C2O)N(C)C1` (stereo not given) [Clindamycin alcoholate]: the mean cell size turned out to be 12.1 ± 0.19.

On to `Nc1cc(C(Cl)=C(Cl)Cl)c(S(N)(=O)=O)cc1S(N)(=O)=O` [Clorsulon], for which the mean cell size was determined as 12.46 ± 0.016.

In the case of `CC(C)COc1ccc(CNC(=O)N(Cc2ccc(F)cc2)C2CCN(C)CC2)cc1` [Pimavanserin], the mean cell size was found to be 12.4 ± 0.25.

`C=CC[C@@H]1/C=C(\C)C[C@H](C)C[C@H](OC)[C@H]2O[C@@](O)(C(=O)C(=O)N3CCCC[C@H]3C(=O)O[C@H](/C(C)=C/[C@@H]3CC[C@@H](O)[C@H](OC)C3)[C@H](C)[C@@H](O)CC1=O)[C@H](C)C[C@@H]2OC` [Tacrolimus (FK506)] registered a mean cell size of 12.02 ± 0.1.

`O=C1[C@H]2CCCC[C@H]2C(=O)N1CCCCN1CCN(c2nsc3ccccc23)CC1` [Perospirone hydrochloride] had a mean cell size of 12.5 ± 0.18.

Consider `OCc1ccccc1O[C@@H]1O[C@H](CO)[C@@H](O)[C@H](O)[C@H]1O` [Salicin], for which the mean cell size worked out at 12.4 ± 0.14.

On to `CC(=O)O[C@H]1C[C@@]2(C)[C@@H](C[C@@H](O)[C@H]3[C@@]4(C)CC[C@@H](O)[C@@H](C)[C@@H]4CC[C@@]32C)/C1=C(\CCC=C(C)C)C(=O)O` [Fusidine], for which the mean cell size worked out at 12.41 ± 0.032.

With `COc1cc(Cc2cnc(N)nc2N)cc(OC)c1OC` [Trimethoprim], the mean cell size was 12.4 ± 0.14.

As to `COc1ccc(Cc2cnc(N)nc2N)cc1OC` [Diaveridine], the mean cell size is 12.35 ± 0.055.

`Nc1nnc(-c2cccc(Cl)c2Cl)c(N)n1` [Lamotrigine] had a mean cell size of 12.37 ± 0.07.

On to `COCCCOc1ccnc(C[S+]([O-])c2nc3ccccc3[nH]2)c1C` (stereo not given) [Rabeprazole], for which the mean cell size came out at 12.5 ± 0.21.

For the compound `Cc1cccc(C)c1NC(=O)C1CCCCN1C` (stereo not given) [Mepivacaine HCl], the mean cell size was determined as 12.5 ± 0.31.

`CC1=C(C(=O)O)N2C(=O)[C@@H](NC(=O)[C@H](N)C3=CCC=CC3)[C@H]2SC1` [Cephradine monohydrate] gave a mean cell size of 11.9 ± 0.16.

As to `COc1cccc2c1C(=O)c1c(O)c3c(c(O)c1C2=O)C[C@@](O)(C(=O)CO)C[C@@H]3O[C@H]1C[C@H](N)[C@@H](O)[C@H](C)O1` [Epirubicin HCl], the mean cell size is 12.6 ± 0.2.

In turn, `CCCCCOc1ccccc1/C(=C\SC)n1ccnc1` [Neticonazole Hydrochloride] yielded a mean cell size of 11.8 ± 0.13.

The compound `C[C@@H](CN1CC(=O)NC(=O)C1)N1CC(=O)NC(=O)C1` [Dexrazoxane HCl (ICRF-187, ADR-529)] showed a mean cell size of 12.49 ± 0.096.

`CN1C[C@@H]2C[C@H]1CN2c1cc2c(cc1F)c(=O)c(C(=O)O)cn2C1CC1` [Danofloxacin Mesylate] gave a mean cell size of 12.1 ± 0.25.

(Values after the supplement of paper PMC8975748.)
